High-throughput results deposited in PubChem by several laboratories.
GalR3 antag = GalR3 antagonists in HEK293 cells, primary screen, cell-based, fluorescence readout; inhibition, % at 3 µM; AID 651719, 2012; actives 0.44% (n = 360,000); HEK293 GalR3-CNG cAMP membrane potential fluorescence; galR3 body fused to GalR1 C-terminus; Galanin receptor type 3 (Homo sapiens), O60755;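 active = inhibition above the screen-wide average plus 3 SD, cut at about 13% in these data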;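 also: forskolin and galanin both at EC90 stimulate the cells; cAMP rise reported by CNG channel membrane potential dye signal; 0% = forskolin plus galanin with DMSO and 100% = forskolin alone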
Target sequence (O60755 1-299 limits assumed): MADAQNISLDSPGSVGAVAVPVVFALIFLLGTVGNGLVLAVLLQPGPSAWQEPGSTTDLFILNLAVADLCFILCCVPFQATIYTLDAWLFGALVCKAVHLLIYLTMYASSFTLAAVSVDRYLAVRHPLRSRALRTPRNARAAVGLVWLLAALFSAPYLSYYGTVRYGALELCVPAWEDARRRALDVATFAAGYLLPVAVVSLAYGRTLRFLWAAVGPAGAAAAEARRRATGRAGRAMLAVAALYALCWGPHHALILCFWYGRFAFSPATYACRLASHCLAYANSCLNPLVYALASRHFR
HIF act = HIF pathway transcriptional activators, primary screen, cell-based, U2OS HRE-luciferase, luminescence. U2OS HRE-luciferase reporter; normalized: DMSO 0%, desferrioxamine 100%. activation, % at 7.5 µM (by protocol). actives 0.32% (n = 300,000). AID 1910, 2009;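 active = mean activation of at least 10% of the iron chelator positive control signal, with at least half of replicates also reaching 10%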
Hsp70 act = Hsp70 transcriptional activators, primary screen, cell-based, HeLa, Hsp70 promoter luciferase, luminescence, 10 µM; HeLa Hsp70 promoter luciferase reporter; scaled: vehicle 0, proteasome-inhibitor control 100%; activation, % at 10 µM; actives 0.04% (n = 200,000);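 active = activation above the mean across all tested compounds plus 3 SD, cutoff set per campaign, cut at about 5.5% in these data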;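 also: 100% = MG132 at 30 µM as the positive control and 0% = DMSO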
GAA850 FXN act = FXN promoter activators, primary screen, cell-based, luciferase luminescence, HEK293 lucGAA850. HEK293 lucGAA850 FXN promoter luciferase reporter, 24 h; percent of 10 µM SAHA response. activation, % at 6 µM. actives 0.56% (n = 360,000). AID 540364, 2011;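 active = activation above the average of all compounds screened plus 3 SD, cutoff fixed separately per campaign, cut at about 7.5% in these data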;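 also: 0% = DMSO wells and 100% = 10 µM SAHA wells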
SMARCA2 act = SMARCA2 (BRM) function activators, primary screen, cell-based, luminescence, high throughput; AID 652017, 2013; MG213 cells, MMTV-luciferase reporter, dexamethasone, overnight; activation, % at 9.1 µM; actives 1% (n = 370,000); in the data active = activation above about 7.8%;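 also: 0% = vehicle wells and 100% = reference activator wells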
GalR3 antag conf = GalR3 antagonist hit confirmation, cell-based, fluorescence, triplicate; actives 59% (n = 1,600); AID 652245, 2013; HEK293 GalR3 CNG cAMP biosensor, membrane potential fluorescence; galR3 fused to GalR1 carboxy tail; challenged with forskolin and galanin at EC90; inhibition, % at 3 µM; shares compounds with GalR3 antag;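 active = inhibition above the primary screen's cutoff, the mean inhibition of all screened compounds plus 3 SD, cut at about 13% in these data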;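 also: 0% = forskolin plus galanin and 100% = forskolin alone with DMSO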
HEK-CNG parental = nonspecific cAMP agonists in parental HEK-CNG cells, counter-screen for GalR3 antagonist project, cell-based, fluorescence, high throughput. AID 652268, 2013. actives 10% (n = 1,600). shares compounds with GalR3 antag. activation, % at 3 µM. HEK293-CNG parental cells, cAMP membrane potential fluorescence; normalised: DMSO wells 0%, forskolin wells 100%; in the data active = activation above about 1.3%
Active calls of the source: *; nt = no result given. In the library only some 2.2% were active in any assay of this set; here they are far more common.

SMILES | GalR3 antag | HIF act | Hsp70 act | GAA850 FXN act | SMARCA2 act | GalR3 antag conf | HEK-CNG parental
C[C@H]1CN([C@@H](C)CO)C(=O)CCCn2nncc2CO[C@@H]1CN(C)S(=O)(=O)c1ccc(-c2ccccc2)cc1 | -5.2 | nt | nt | -1.8 | -1.0 | nt | nt
Oc1cccc(Oc2ncc(C(F)(F)F)cc2Cl)c1 | 13.0* | -0.6 | -0.1 | 0.7 | -0.5 | 1.3 | -0.1
CCn1nc(C)c(CNC(=O)c2ccc(OC3CCN(Cc4ccccn4)CC3)cc2)c1C | 97.2* | 2.3 | nt | -5.5 | -3.0 | 103.2* | -0.4
Cc1cc2c(cc1C)/C(=N/NC(=O)c1ccccn1)CCC2 | -0.2 | 1.4 | nt | 1.5 | 4.6 | nt | nt
OCCNCCOc1ccccc1F | 12.8* | -0.1 | -0.5 | -1.1 | 0.4 | 0.0 | 0.4
CCOC(=O)C1=CCN(S(=O)(=O)c2ccc(Br)cc2)C1c1cccc(Cl)c1 (stereo not given) | -7.2 | nt | nt | nt | 1.4 | nt | nt
CCc1cc(C(=O)NC2CCCc3c2cnn3-c2cccc(C)c2C)n(C)n1 (stereo not given) | 99.3* | 1.4 | nt | nt | -5.3 | 102.4* | -0.3
OCCNCCOc1ccccc1-c1ccccc1 | -9.1 | 0.5 | 0.6 | 1.0 | 0.1 | nt | nt
Cc1cccc(C(=O)Nc2c(-c3ccccc3)nc3ncccn23)c1 | nt | nt | nt | nt | -1.1 | nt | nt
O=C(NC1CCN(Cc2ccccc2)CC1)c1ccc2c(c1)[nH]c(=O)n2Cc1ccc(F)cc1 | 54.6* | -0.2 | -0.4 | -2.0 | -7.9 | 59.4* | 0.6
COc1ccc(/C=N/NC(=O)CN(CCc2ccccc2)S(=O)(=O)c2ccc(NC(C)=O)cc2)cc1OC | 17.1* | 2.4 | -0.3 | 6.0 | 7.1 | 29.0* | -0.4
Cc1occc1-c1n[nH]c(=S)n1-c1ccccc1 | -3.0 | 0.1 | -0.4 | -0.5 | 1.4 | nt | nt
Cc1ccc(C2C(C(=O)c3cccs3)=C(O)C(=O)N2c2nnc(C)s2)cc1 (stereo not given) | 12.8* | 1.3 | 0.0 | 3.3 | 0.0 | 18.1* | 0.0
C[C@H]1COc2cc(N3CCOCC3)ccc2S(=O)(=O)N1 | 0.3 | nt | nt | nt | -4.4 | nt | nt
O=C(Nc1cccc(F)c1)C1CCCN(S(=O)(=O)c2ccc(-n3cnnn3)cc2)C1 (stereo not given) | 13.9* | -0.3 | nt | -0.3 | -2.6 | 0.0 | -0.6
c1ccc(-c2csc3ncnc(NCCCN4CCOCC4)c23)cc1 | -6.8 | 0.1 | -0.3 | -2.6 | -1.3 | nt | nt
CCCc1ccccc1OCCNC(=O)c1cc(=O)n(C)c(=O)n1C | 15.9* | 0.1 | 0.1 | 0.5 | -4.8 | 4.6 | 0.4
CCCn1cnc2c(SCc3ccccn3)nc(N)nc21 | -2.0 | nt | nt | 2.4 | 3.5 | nt | nt
CN(C)S(=O)(=O)N1CCC(Oc2cccc(C(=O)NC3CCCCC3)c2)CC1 | 14.2* | 0.3 | nt | -4.7 | -3.9 | 62.2* | -0.3
c1ccc(Nc2nc3ccccc3n3nnnc23)cc1 | nt | 3.0 | -0.3 | 6.0 | 4.6 | nt | nt
Cc1ccc(S(=O)(=O)n2c3ccc(Cl)cc3c3nc(C)sc32)cc1 | nt | -0.1 | -0.2 | 3.9 | -1.1 | 1.6 | 0.2
c1ccc2c(c1)nc(NCCN1CCOCC1)c1nncn12 | nt | 0.1 | -0.4 | 0.0 | -2.6 | 8.3 | 0.0
COc1ccc(C(=O)CSc2nnc(-c3cccs3)o2)cc1OC | nt | nt | nt | nt | -4.0 | nt | nt
CCN1C(=O)/C(=C2/Sc3ccccc3N2CC)S/C1=N\c1ncn[nH]1 | 17.8* | -1.3 | -0.2 | 1.6 | 6.5 | 10.6 | -0.4
CN(CC(=O)Nc1ccc(F)c(F)c1F)C(=O)/C=C/c1ccco1 | 4.4 | nt | nt | 1.4 | -1.2 | nt | nt
